Assay outcomes deposited in PubChem BioAssay by National Center for Advancing Translational Sciences (NCATS).
Sampled rows, rich in hits. Any-hit rate of the full collection: about 7.5%.
Gal4-VP16 FLuc – counter-screen for ROR gamma inhibitors: Gal4-VP16 reporter; Drosophila S2 Gal4-VP16 UAS-luciferase, luminescence, 20 h; Potency, µM (highest dose often 53.6 µM), for inactives: at the highest dose activity, negative = inhibition, most hits filed as inhibitors; 310,000 tested, 3.5% active; AID 2546;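 further: Gal4-VP16 expression switched on by copper sulfate through the metallothionein promoter; potency means the concentration at half of the fitted maximal effect; nearly all actives have a fitted effect of over 50% in size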
TSHR antag – antagonists of human thyroid stimulating hormone receptor. P16473. TSHR-expressing cells, TSH-stimulated cAMP HTRF, 2 h; active compounds read low. activity change, negative = inhibition, % at 11.5 µM. 330,000 tested, 0.2% active;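 active means activity change below a set negative limit, meaning inhibition stronger than a set level, cut at about -70% in these data; inconclusive means activity change between two set negative limits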
Target sequence (P16473 whole entry, looked up): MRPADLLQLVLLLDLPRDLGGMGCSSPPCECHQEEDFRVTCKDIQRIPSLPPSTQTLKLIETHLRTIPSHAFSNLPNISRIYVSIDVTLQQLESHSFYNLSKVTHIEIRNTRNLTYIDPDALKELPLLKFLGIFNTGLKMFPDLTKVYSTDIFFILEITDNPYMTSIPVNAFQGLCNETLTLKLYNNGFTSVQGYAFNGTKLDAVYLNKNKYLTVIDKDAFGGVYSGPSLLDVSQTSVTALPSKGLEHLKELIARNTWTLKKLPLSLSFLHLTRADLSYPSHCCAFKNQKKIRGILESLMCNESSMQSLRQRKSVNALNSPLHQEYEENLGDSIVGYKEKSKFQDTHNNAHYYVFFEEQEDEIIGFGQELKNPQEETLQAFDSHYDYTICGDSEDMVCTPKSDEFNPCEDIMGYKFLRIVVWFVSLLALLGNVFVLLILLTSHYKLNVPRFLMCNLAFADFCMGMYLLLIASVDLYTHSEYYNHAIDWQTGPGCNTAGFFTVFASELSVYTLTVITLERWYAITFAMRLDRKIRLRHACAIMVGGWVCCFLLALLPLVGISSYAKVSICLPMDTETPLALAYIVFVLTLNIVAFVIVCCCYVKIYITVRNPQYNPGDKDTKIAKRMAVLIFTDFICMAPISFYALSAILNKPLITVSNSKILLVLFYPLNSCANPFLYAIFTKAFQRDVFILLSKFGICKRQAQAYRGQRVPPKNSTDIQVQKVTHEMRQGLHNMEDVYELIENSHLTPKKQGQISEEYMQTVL
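Freshly harvested TSHR cells receive pin-tooled compound, then EC80 TSH at 4nM final. After 2 hours at 37 deg C, antibody in lysis buffer and cAMP-d2 are added; 30 minutes at ambient temperature precede the HTRF read.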
ELG1 repair inh – ELG1-dependent DNA repair inhibition. AID 504467. HEK293T ELG1-luciferase reporter, luminescence, 16 h; DNA damage induced by 5-fluorouridine. 330,000 tested, 2.3% active. Potency, µM (doses to about 46.1 µM), without a hit: top-dose activity change, negative = inhibition, most hits filed as inhibitors; further: potency means the concentration at half of the fitted maximal effect; nearly all actives have a fitted effect of over 55% in size
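Step one: seed 2,000 cells per well. Step two: pin-transfer compound or DMSO alongside 5-fluorouridine. Step three: incubate 16 hr, 37 °C, 5% CO2. Step four: add ONE-Glo, wait 30 min, read luminescence.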
RORg inh – blocks mouse ROR gamma transcriptional activity; P51450; Drosophila S2 Gal4-RORgamma UAS-luciferase reporter, 20 h; Potency, µM (doses to about 53.6 µM), for inactives: at the top dose activity change, negative = inhibition, actives largely listed as inhibitors; 310,000 tested, 5.4% active; further: potency means the concentration at half of the fitted maximal effect; nearly all actives have a fitted effect of over 60% in size
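A Gal4/UAS one-hybrid system in insect cells: metallothionein-promoter Gal4–ROR gamma fusion plus Photinus luciferase reporter. Copper sulfate 700 uM final, 20 hr ambient incubation, luminescent detection after 10 min with reagent.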
B2AR arrestin – beta2AR (human) beta-arrestin recruitment activity; P07550; beta-arrestin recruitment to beta2AR, cell-based reporter; Potency, µM (titrated, usually from 46.1 µM), for inactives: top-dose activation, usual class: activators; 330,000 tested, 0.02% active;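 further: potency means the concentration at half of the fitted maximal effect; 0% = DMSO controls and full agonism = EC100 isoproterenol or metaproterenol; nearly all actives have a fitted effect of over 65% in size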
* = called active by the depositor; ? = inconclusive; . = no result shown; [ ] = remark or other dose. Unless noted, the call rests on the fitted dose curve; in most records, active means well fitted curve in the direction sought with a large enough effect; inconclusive means small, poorly fitted or top-dose-only effect, or another doubt; inactive means no such curve, though single readings can be large; an effect the other way counts as inactive or inconclusive. Unless noted, on the % scale 0 is the no-effect control and ±100 the full control effect.

SMILES	Gal4-VP16 FLuc	TSHR antag	ELG1 repair inh	RORg inh	B2AR arrestin
CN(C)c1nc(SCc2ccccc2Cl)nc2c1CCCC2	7%[0.365 µM]	-9	-1%	7.9µM*	0%
CC1CCC2C(=O)N(c3ccc(Cc4ccncc4)cc3)C(=O)C2C1 (centres undefined)	6.3µM*	-20	?	11µM*	2%
Cc1cc(N/N=C/c2cccc(Cl)c2)nc(-n2nc(C)cc2C)n1	1.3µM*	2	16µM*	0.071µM*	-1%
CC(NCc1ccc(OCC(N)=O)cc1)C12CC3CC(CC(C3)C1)C2 (centres undefined)	1%	-6	-12%	-1%	-1%
Cc1ccc(N2C(=O)[C@@H]3[C@H](C2=O)C2CCCN2[C@@H]3C(=O)c2ccccc2)cc1 (some centres undefined)	?	25	?	6.3µM*	4%
O=C(O)CN1C(=O)/C(=C/c2ccc(N3CCCCC3)o2)SC1=S	-1%	5	-4%	-16%	-1%
O=C1CC(N2CCCN(C3CC(=O)N(c4ccc(F)cc4)C3=O)CC2)C(=O)N1c1ccc(F)cc1 (centres undefined)	?	14	-1%	18µM*	0%
CCN(CC(=O)NC(=O)NC1CCCCC1)Cc1ccccc1	.	11	19%	.	-1%
O=C1C=CC(=O)N1CCNc1ncc(C(F)(F)F)cc1Cl	6.3µM*	-32	?	5µM*	0%
COc1ccc(NC(=O)Nc2cccc3c2O[C@H](CN(C)S(=O)(=O)c2ccc(OC)cc2)[C@@H](C)CN([C@H](C)CO)C3=O)cc1	.	2	21µM*	.	6%
COc1cc(NC(=O)c2cc(C)nc3ccccc23)cc(OC)c1OC	7%	-6	7%	1%	0%
Cc1ccc(NC(=S)C2=C(O)c3sccc3N(C)S2(=O)=O)cc1	16µM*	9	4%	13µM*	0%
CC(=O)c1ccc(NC(=O)CCCN2C(=O)/C(=C/C(C)=C/c3ccccc3)SC2=S)cc1	?	-8	-15%	11µM*	0%
Cc1ccccc1C(=O)NC(=S)N(C)CCc1ccccn1	?	-5	24%	7.1µM*	-1%
COc1ccc2c(c1)C1=C(CC2)C(c2ccc(C)cc2)NC(=S)N1 (centres undefined)	2.8µM*	-18	?	0.71µM*	0%
CCOc1ccc(S(=O)(=O)Nc2ccc(C(=O)NCC(c3ccccc3)N(C)C)cc2)cc1 (centres undefined)	.	2	-4%	.	0%
Cc1c[nH]c2cccc(OCC(O)CNC(C)(C)C)c12 (centres undefined)	-11%	-7	19%	1.4µM*	0%
CC(=O)N1CCC2(CCCN(c3ccccc3)C2)CC1	17%	.	.	-9%	.
COc1cccc(Cn2c(=O)c(-c3cc(F)cc(F)c3)nc3cnc(N4CCNCC4)nc32)c1	?	.	.	2.8µM*	.
CCCCNC(=S)Nc1ccc(C(F)(F)F)cc1	13µM*	-36	?	4.5µM*	0%
CC(CC(=O)c1cccs1)CC(=O)c1cccs1	-2%	-8	?	4%	10%
CNC(=O)/C(C#N)=C/c1c(N2CCCCCC2)nc2ccccn2c1=O	0%	-8	-1%	8%	0%
CN1CCN(c2ncc3nc(CCc4ccccc4)c(=O)n(CCC#N)c3n2)CC1	-8%	.	.	-11%	.
CCOC(=O)C1CCCN(S(=O)(=O)c2cc(C(=O)OC)n(C)c2)C1 (centres undefined)	16µM*	-1	-16%	42%	3%
CCn1c(SCC(=O)N2CCCC2)nnc1-c1ccc(S(=O)(=O)N2CCCCCC2)cc1	-5%	-3	?	26%	0%
SMILES	Gal4-VP16 FLuc	TSHR antag	ELG1 repair inh	RORg inh	B2AR arrestin
COc1ccc(C(=O)NC(=S)Nc2cccc(Cl)c2N2CCOCC2)cc1[N+](=O)[O-]	5µM*	11	?	1.8µM*	0%
COc1ccc(NC(=O)CC(C)CC(=O)NCc2ccccc2)c(OC)c1 (centres undefined)	1%	-14	-8%	-13%	-1%
Cc1ccc2[nH]c(C(=O)N3CCN(c4cccc(Cl)c4)CC3)cc2c1	1%	16	-9%	-19%	4%
COC(=O)N1C2(C=CC1(C)C(=O)NCc1ccc(N(C)C)cc1)CCCCC2 (centres undefined)	-3%	.	.	-4%	.
CC(C)(C)c1cc(C(C)(C)C)cc(S(=O)(=O)CCc2ccccn2)c1	-19%	0	4%	11µM*	0%
COc1ccc(Nc2cc(C(=O)N3CCc4ccccc4C3)c3ccccc3n2)c(OC)c1	-2%	-10	21µM*	?	0%
COC(=O)[C@H](Cc1ccccc1)NC(=O)C1(OC(C)=O)CC(OC(C)=O)C(OC(C)=O)C(OC(C)=O)C1 (some centres undefined)	3%	-1	2%	-2%	-1%
CN(C)CC(C)(C)CNC(=S)NCc1ccc2c(c1)OCO2	-15%	10	26%	-1%	-1%
COc1ccc(NC(=S)NCCSc2ccc(Cl)cc2)c(OC)c1	0%[0.365 µM]	8	0%	1.1µM*	0%
Cc1ccc(NC(=O)CCCn2c(=S)[nH]c3ccsc3c2=O)cc1C	?	-5	6%	13µM*	-1%
C=CCNC(=S)Nc1nc2c(cc1C(=O)OCC)CCCC2	8.9µM*	16	?	4µM*	0%
Cc1ccc(NC(=O)CSc2nccn2Cc2ccccc2)cc1C	-1%	-36	?	5%	0%
O=C(CCN1CCN(C(c2ccccc2)c2ccccc2)CC1)N/N=C/c1ccc(O)cc1O	-19%	-7	2%	14µM*	0%
CCNC(=S)Nc1ccc(C)c(Cl)c1	?	9	0%	7.1µM*	-1%
Cc1cccc(N2CCN(C(=O)C3CCN(S(=O)(=O)c4cccc5nsnc45)CC3)CC2C)c1 (centres undefined)	8%	-16	?	0%	0%
O=C(Nc1nccs1)c1csc2c1CCCC2	10µM*	-10	?	?	0%
CN1CCN(c2ncc3nc(-c4cccc(C#N)c4)c(=O)n(C[C@H]4CCCO4)c3n2)CC1	6%	.	.	-12%	.
Cc1ccccc1NC(=S)NCCc1c[nH]c2ccccc12	11µM*	1	-20%	7.9µM*	0%
CCOC(=O)C1=CN(Cc2cccc(F)c2)S(=O)(=O)N(C)C1c1ccc2ccccc2c1 (centres undefined)	.	17	2%	.	0%
CN(C)S(=O)(=O)c1cccc(NC(=S)N/N=C/c2cccc(O)c2)c1	?	-11	?	8.9µM*	0%
O=S(=O)(NCCc1ccccc1)c1ccccc1Br	-13%	.	.	17%	.
CN(C)CCCN1C(=O)c2cccc3cccc(c23)C1=O	-8%	4	-30%	-44%	0%
COc1ccc(Cl)cc1NC(=O)CN(C)C1CCCCC1	-9%	-9	-4%	-3%	0%
CC(=O)NC(=S)Nc1cc(C(F)(F)F)ccc1N1CCOCC1	?	-3	-23%	13µM*	-3%
